Screening results deposited in PubChem BioAssay by National Center for Advancing Translational Sciences (NCATS).
Only some compounds are listed: those with a hit (about 11% of all), similar ones and a draw of the others.
G9a inh = qHTS Assay for Inhibitors of Histone Lysine Methyltransferase G9a. G9a H3K9 monomethylation, AlphaScreen, 2 h. hit rate 8.8% among 350,000. Histone-lysine N-methyltransferase EHMT2 (Homo sapiens), Q96KQ7. Potency, µM (highest dose often 102 µM), usual class: inhibitors; further: nearly all actives have a fitted effect of over 75% in size
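Chemiluminescent proximity detection of H3K9 monomethylation, read after 10 min bead incubation in the dark. Reaction: 20 nM G9a, 500 nM biotin-H3K9 peptide, 20 uM SAM cofactor, 2 h, room temperature, following 15 min enzyme-compound preincubation.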
JMJD2A Tudor inh = qHTS Assay for Inhibitors of JMJD2A-Tudor Domain; Lysine-specific demethylase 4A (Homo sapiens), O75164; AlphaScreen JMJD2A-Tudor / H3K4me3 peptide binding; Potency, µM (top dose mostly 114 µM), hits mostly inhibitors; hit rate 4.4% among 390,000; further: nearly all actives have a fitted effect of over 50% in size
BAZ2B block = qHTS Assay for Inhibitors of BAZ2B. AlphaScreen BAZ2B-H3K14Ac peptide displacement. Potency, µM (highest dose often 114 µM), most hits filed as inhibitors. hit rate 4.4% among 360,000; further: nearly all actives have a fitted effect of over 60% in size
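Complex of BAZ2B and biotin-H3K14Ac (50 nM apiece) forms over 30 min at RT, then faces library compounds up to 110 uM for another 30 min; AlphaScreen beads added, 20 min dark incubation, luminescence read.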
L3MBTL1 inh = qHTS Assay for the Inhibitors of L3MBTL1; Lethal(3)malignant brain tumor-like protein 1 (Homo sapiens), Q9Y468; AlphaScreen L3MBTL1–H3K9me1 peptide binding; Potency, µM (titrated, usually from 57.1 µM), most hits filed as inhibitors; hit rate 0.66% among 230,000; AID 485360, 2010; further: nearly all actives have a fitted effect of over 60% in size
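First, the protein-peptide complex forms for 30 min at room temperature (L3MBTL1 50 nM, biotinylated H3K9me1 peptide 75 nM). Next, compounds are pin-transferred and incubated 30 min. Finally, AlphaScreen beads are added and read after 30 min.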
HP1b chromo inh = HTS for Inhibitors of HP1-beta Chromodomain Interactions with Methylated Histone Tails; hit rate 0.56% among 390,000; AlphaScreen HP1-beta / biotin-H3K9me3 peptide binding; Potency, µM (doses to about 114 µM), usual class: inhibitors; further: nearly all actives have a fitted effect of over 70% in size
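HP1-beta protein (50 nM final) preincubated 30 min at room temperature with biotinylated H3(1-18)K9me3 peptide (50 nM) in PBS pH 7.4, 0.01% Tween-20, then compound added for 30 min. AlphaScreen streptavidin donor/nickel chelate acceptor beads (10 ug/mL final), 30 min dark, luminescence read.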
Hits are given with their value; - = inactive; ? = inconclusive; . = no result shown; [ ] = another dose, or the depositor's remark. The call rests on the fitted dose curve; in most records, active means well fitted inhibition curve with a large enough effect; inconclusive means small, poorly fitted or top-dose-only effect; inactive means no such curve, though single readings can be large or run the other way.

SMILES	G9a inh	JMJD2A Tudor inh	BAZ2B block	L3MBTL1 inh	HP1b chromo inh
Cc1ccc2c(c1)c1c(c(=O)n(-c3cccc(Cl)c3)c(=O)n1CC(=O)Nc1c(C)cccc1C)n2C	-	-	-	.	-
C=CCOc1ccc(C(=O)N(Cc2ccc(N(C)C)cc2)C2CCS(=O)(=O)C2)cc1 (stereo unspecified)	50.1µM	?	?	?	-
COc1cc(C(=O)NCCNC(=O)c2cc(OC)c(C)c(OC)c2)cc(OC)c1C	31.6µM	-	-	.	-
CCOC(=O)c1cccc(NC(=O)c2cc3ccccn3n2)c1	-	-	-	.	-
Cc1nc2nc(SCC(=O)O)nn2c(C)c1Cc1c(F)cccc1Cl	11.2µM	-	-	.	-
Cc1cc(NC(=O)CSc2ncc(C(=O)O)n2-c2ccc(F)cc2)no1	.	-	.	-	-
COc1ccc(S(=O)(=O)Oc2cccc(C(=S)N3CCOCC3)c2)cc1	-	-	-	.	-
CCC(=O)Nc1ccccc1-c1nc2ccccc2n(CC(=O)c2ccc(C)cc2)c1=O	?	-	-	.	-
COc1ccc(-c2cn3cc(C)ccc3n2)cc1F	-[12.7 µM]	20µM	?	-	-
C#CCOCCOCCOCCNc1nc(N2CCN(C(=O)[C@H](CCC(=O)O)n3cc([C@@H](N)CCCCN)nn3)CC2)nc(N2CCN(C(=O)[C@H](CCCCN)n3cc([C@@H](N)CC(N)=O)nn3)CC2)n1	.	50.1µM	.	-	-
Cc1ccc(CNCCNCCO)s1	40µM	-	-	-	-
NC(=O)c1ccc(-c2ccc(Br)cc2)o1	50µM	-	-	-	-
Cc1ccc(C(C)C)c(OCC(=O)Nc2c(C(=O)c3ccccc3)oc3ccccc23)c1	-	-	-	.	-
COc1cc(CNCc2ccc(SC)cc2)cc(OC)c1	22µM	1.4µM	?	-	?
Cc1cc(C)c(C)c(C(=O)CSc2nnc(-c3ccc4[nH]c(C)c(C)c4c3)o2)c1C	25µM	-	-	-	-
O=C(Nc1ccccc1Cl)Nc1cccnc1Cl	-	-	-	.	-
CC(C)CN(CC(C)C)CC(O)COc1ccc([N+](=O)[O-])cc1 (stereo unspecified)	-	-	-	-	-
S=c1[nH]nc(-c2ccco2)n1/N=C/c1ccc(Cl)c(Cl)c1	1.6µM	79µM	-	-	-
C#CCOCCOCCOCCNc1nc(N2CCN(C(=O)[C@H]([C@@H](C)CC)n3cc([C@@H](N)CO)nn3)CC2)nc(N2CCN(C(=O)[C@H](Cc3cc4ccccc4[nH]3)n3cc([C@@H](N)C(C)CC)nn3)CC2)n1 (stereo partly specified)	?	.	50µM	-	.
COc1ccc(NC(=O)N(C2CCCCC2)C(C)c2ccco2)c(OC)c1 (stereo unspecified)	45µM	?	?	-	-
COc1ccccc1/C=C/C=N\N1CCN(Cc2ccccc2Cl)CC1	14µM	20µM	40µM	-	?
Brc1ccccc1OCCN1CCOCC1	25µM	3.2µM	?	-	?
CCOc1ccc(C(=O)NCc2nnnn2-c2ccc(C)c(C)c2)cc1OCC	-	-	-	.	-
CCCC/C=C/[C@@H](c1ccccc1)C1COC(=O)CC1O (stereo partly specified)	.	-	.	.	-
O=C(COC(=O)CNC(=O)c1cccc([N+](=O)[O-])c1)NCc1ccco1	-	-	-	.	-
SMILES	G9a inh	JMJD2A Tudor inh	BAZ2B block	L3MBTL1 inh	HP1b chromo inh
COc1ccc(C(=O)/C=C2\Sc3ccccc3N2C)cc1	?	-	-	-	-
CN(C(=O)c1cnc(N2CCOCC2)c2ccccc12)c1ccccc1F	-	-	-	.	-
COc1cc(/C=C2/C(=O)ON=C2c2ccccc2)ccc1O	?	-	50µM	-	-
CNc1nc(CC(C)=O)ns1	79µM	-	-	-	-
COc1ccc(CCC(=O)O)c(O)c1	-[12.7 µM]	-	?	.	-
CC(C)COc1cccc(C(=O)Nc2cc(S(=O)(=O)N3CCOCC3)ccc2N2CCCC2)c1	.	-	.	.	?
O=[N+]([O-])c1cc2c(cc1/C=N/NS(=O)(=O)c1ccc(Br)cc1)OCO2	11.2µM	-[11.4 µM]	-	-	?
N#C/C(=N\Nc1ccccc1Cl)C(=O)c1ccccc1	?	-	?	-	-
CCc1ccc(C(=O)NNc2ccc(S(N)(=O)=O)cc2)cc1	22µM	-	-	.	-
COc1ccc(N2CC(C)Cn3c2nc2c3c(=O)n(CCc3ccccc3)c(=O)n2C)cc1 (stereo unspecified)	3.16µM	-	-	-	-
CCOC(=O)c1c(NC(=O)C2C3CCC(O3)C2C(=O)O)sc(C)c1-c1ccc(F)cc1 (stereo unspecified)	.	-	-	-	-
Cc1ccc2nc(/C(C#N)=N/O)[nH]c2c1	-[12.7 µM]	-[11.4 µM]	?	-	-
CCN1C(=O)NC(c2ccccc2)C1=O (stereo unspecified)	-	-	-	-	-
COc1ccc2c(c1)CC(NC(=O)Nc1cc(Cl)ccc1OC)CO2 (stereo unspecified)	-	-	-	.	-
COc1ccc(C)cc1NC(=O)NC1CCN(Cc2ccccc2)CC1	14µM	-	-	-	-
CC(=O)NNC(=S)NC(=O)c1ccccc1	6.31µM	20µM	-	-	-
CCOC(=O)c1[nH]c2ccc(Br)cc2c1NC(=O)CCN1CCC(C(=O)OCC)CC1	50.1µM	-[11.4 µM]	-	-	-
